{"source": "PubChem BioAssay AID1851", "about": "(National Center for Advancing Translational Sciences (NCATS), 2009)", "note": "“And” between values parts separate entries of the source, which are not always exact repeats. Equal entries are not always repeated. The campaign covered roughly 16,000 compounds. About 5,700 (36%) were called active. Inconclusive results (about 24%) are left out. This is one part of the list. Unmarked numbers belong to inactive results. Calls come from the whole dose curve; as a rule, active = well fitted curve in the direction sought with a large enough effect; inconclusive = small, poorly fitted or top-dose-only effect, or effect the other way; inactive = no such curve, though single readings can be large or run the other way. % is set by controls: 0 for no effect and ±100 for the full control effect.", "data": [{"molecular_target": "Cytochrome P450 1A2 (Homo sapiens) (UniProt P05177)", "sequence (P05177 whole entry, looked up)": "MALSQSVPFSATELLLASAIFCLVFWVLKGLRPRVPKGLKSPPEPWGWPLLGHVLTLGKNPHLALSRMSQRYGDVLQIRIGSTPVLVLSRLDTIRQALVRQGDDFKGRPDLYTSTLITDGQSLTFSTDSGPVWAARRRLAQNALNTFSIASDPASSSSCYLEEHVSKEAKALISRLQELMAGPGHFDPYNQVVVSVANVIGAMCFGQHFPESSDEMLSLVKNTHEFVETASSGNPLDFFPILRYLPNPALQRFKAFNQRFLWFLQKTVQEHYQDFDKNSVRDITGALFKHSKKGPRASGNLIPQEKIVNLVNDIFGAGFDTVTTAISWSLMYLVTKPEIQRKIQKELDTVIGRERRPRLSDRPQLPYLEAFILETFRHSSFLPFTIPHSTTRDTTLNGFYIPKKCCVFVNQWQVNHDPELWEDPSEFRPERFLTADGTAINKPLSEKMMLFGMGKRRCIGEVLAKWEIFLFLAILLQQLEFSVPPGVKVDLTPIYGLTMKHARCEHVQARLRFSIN", "assay": "Cytochrome panel assay with activity outcomes", "details": "recombinant CYP, pro-luciferin dealkylation, luminescence, p450-cyp1a2; series mostly up to 57.1 µM", "values": [{"molecule": "C[C@@H](C[C@H](N)C(=O)O)C(=O)O", "activity, negative = inhibition": "-18.7% [at 11.4 µM]"}, {"molecule": "O=C(NCCCN1CCOCC1)c1cc2c(s1)CSC2", "AC50": "inactive"}, {"molecule": "COc1ccc(C(=O)O/N=C/c2ccc(S(=O)c3ccc(Cl)cc3)nc2)cc1", "note": "(centres undefined)", "AC50": "inactive"}, {"molecule": "O=c1c2ccccc2nnn1CSc1nnc(COc2ccc(Cl)cc2)n1Cc1ccco1", "AC50": "3.16 µM (active)"}, {"molecule": "O=C1C2=C(Nc3cc([N+](=O)[O-])ccc3N2)O[C@@H]1c1c[nH]c2ccc(COc3ccccc3)cc12", "AC50": "2.51 µM (active)"}, {"molecule": "CC1(C)CC2(CCO1)OC(=O)CC2C(=O)NCCc1ccccc1", "note": "(centres undefined)", "AC50": "inactive"}, {"molecule": "CCn1cc(C(=O)O)c(=O)c2cc(F)c(N3CCN[C@@H](C)C3)c(F)c21", "AC50": "inactive"}, {"molecule": "COc1cccc(NC(=O)c2cc(-c3cccnc3)nc3c(Cl)cccc23)c1", "AC50": "8.91 µM (active)"}, {"molecule": "O=C(Nc1ccc2ccccc2c1)[C@H]1C[C@@H]1[C@H](NP(=O)(c1ccccc1)c1ccccc1)c1ccccc1", "AC50": "10 µM (active)"}, {"molecule": "COc1ccc(C(=O)N2CCC3(CC2)CN(Cc2ccc(C#N)cc2)C3)cc1", "AC50": "inactive"}, {"molecule": "CN1CCN(S(=O)(=O)c2ccc3[nH]cc(C(=O)O)c(=O)c3c2)CC1", "AC50": "inactive"}, {"molecule": "COc1ccccc1CN1CCC2(CC1)CCN(C(C)=O)CC2", "AC50": "inactive"}, {"molecule": "Cc1cccc(CNc2nc(-c3cccc(NS(C)(=O)=O)c3)nc3ccccc23)c1", "AC50": "15.8 µM (active)"}, {"molecule": "Cc1noc(C)c1-c1nccc(NC2CC2)n1", "AC50": "0.1 µM (active)"}, {"molecule": "CN1/C(=C\\C=[N+](C)c2ccccc2)C(C)(C)c2ccccc21", "AC50": "inactive"}, {"molecule": "Fc1ccc(C(OCCCc2cnc[nH]2)c2ccc(F)cc2)cc1", "AC50": "0.1 µM (active)"}, {"molecule": "CN(C)CCCN1c2ccccc2Sc2ccc(C(F)(F)F)cc21", "AC50": "1.58 µM (active) and 794 nM (active)"}, {"molecule": "CC(=O)Nc1ccc(S(=O)(=O)NC(CC(=O)NCCCN2CCOCC2)C(C)C)cc1", "note": "(centres undefined)", "AC50": "inactive"}, {"molecule": "CCCNC(=O)OC[C@@H]1O[C@H](CCO/N=C(\\C)CCN2CCCc3nc(C)c(C)cc32)C=C[C@@H]1Oc1ccc(OC)cc1", "activity, negative = inhibition": "0.587% [at 11.4 µM]"}, {"molecule": "COc1ccccc1CN1CCC2(CC1)CCN(S(C)(=O)=O)CC2", "AC50": "inactive"}, {"molecule": "O=C(c1ccccc1)N(Cc1ccco1)C1CCS(=O)(=O)C1", "note": "(centres undefined)", "AC50": "inactive"}, {"molecule": "CC(C)CN1CCC2(CC1)CCN(S(=O)(=O)c1ccccc1)CC2", "AC50": "inactive"}, {"molecule": "C/C(CC/C(C)=N/O)=N/O", "activity, negative = inhibition": "-12.6% [at 2.29 µM]"}, {"molecule": "O=C(O)C[C@H](S)C(=O)O", "activity, negative = inhibition": "-2.96% [at 11.4 µM]"}, {"molecule": "CCOC(=O)c1c(-c2ccccc2)cn2ccccc12", "AC50": "0.501 µM (active)"}, {"molecule": "O=c1cc(-c2ccccc2)[nH]n1-c1ccc([N+](=O)[O-])cc1", "AC50": "22.4 µM (active)"}, {"molecule": "CCn1cc(-c2nnnn2-c2ccc(Cl)cc2)c(=O)c2ccccc21", "AC50": "inactive"}, {"molecule": "CCC(=S)/C=C1\\Sc2ccccc2N1CCCS(=O)(=O)O", "AC50": "inactive"}, {"molecule": "CN(C)/C=N/c1ncc(C(=O)c2ccc3ccccc3c2)s1", "AC50": "2.51 µM (active)"}, {"molecule": "C=C(NC(=O)C(=C)NC(=O)c1csc(C2=N[C@@H]3c4csc(n4)[C@@H]4NC(=O)c5csc(n5)[C@@H]([C@](C)(O)[C@H](C)O)NC(=O)[C@@H]5CSC(=N5)/C(=C/C)NC(=O)[C@@H]([C@H](C)O)NC(=O)c5csc(n5)[C@]3(CC2)NC(=O)[C@@H](C)NC(=O)C(=C)NC(=O)[C@@H](C)NC(=O)[C@@H]([C@@H](C)CC)N[C@H]2C=Cc3c([C@H](C)O)cc(nc3[C@@H]2O)C(=O)O[C@H]4C)n1)C(N)=O", "AC50": "inactive"}, {"molecule": "O=C(O)c1cc(C(=O)O)nc(C(=O)O)c1", "activity, negative = inhibition": "-9.81% [at 11.4 µM]"}, {"molecule": "O=C(OCc1nc2ccccc2s1)c1ccc(Br)s1", "AC50": "3.16 µM (active)"}, {"molecule": "Cc1ccc(NC(=O)/C(=C/c2cccc([N+](=O)[O-])c2)NC(=O)C2CCCCC2)c(C)c1", "AC50": "inactive"}, {"molecule": "CC(C)OP(=O)(OC(C)C)C(NC(=O)c1ccc(Br)cc1)c1ccccc1", "note": "(centres undefined)", "AC50": "inactive"}, {"molecule": "COc1cc(C)c(Br)cc1S(=O)(=O)NCc1ccccc1", "AC50": "10 µM (active)"}, {"molecule": "CCNc1ncc2nc(C)c(=O)n(CCc3ccccc3)c2n1", "AC50": "1.58 µM (active)"}, {"molecule": "Cc1c(NC(=O)CSc2nnc3c4ccccc4n(CCc4ccccc4)c3n2)c(=O)n(-c2ccccc2)n1C", "AC50": "inactive"}, {"molecule": "O=C(N/N=C/c1ccc(Cl)cc1)Nc1ccccc1", "AC50": "10 µM (active)"}, {"molecule": "C[n+]1ccccc1/C=N\\O", "activity, negative = inhibition": "-6.64% [at 25.6 µM]"}, {"molecule": "COc1cccc(-c2cc(NCc3cnc(C)cn3)ncn2)c1", "AC50": "5.01 µM (active)"}, {"molecule": "COc1cccc(C(=O)N(Cc2ccccc2)Cc2cc3cc4c(cc3[nH]c2=O)OCCO4)c1", "AC50": "14.1 µM (active)"}, {"molecule": "CC1(C)O[C@@H]2O[C@H]([C@H](O)CO/N=C3/[C@H]4O[C@@H]4[C@@H](O)[C@H]4[C@H]3CCn3c(=O)n(-c5ccccc5)c(=O)n34)[C@@H](O)[C@@H]2O1", "activity, negative = inhibition": "-7.71% [at 11.4 µM]"}, {"molecule": "Cc1ccc(NC(=S)Nc2ccc(Br)cc2)cc1", "AC50": "3.55 µM (active)"}, {"molecule": "CCN1CCCC1CNC(=O)C1c2cc(OC)c(OC)cc2C(=O)N(C)C1c1cccnc1", "note": "(centres undefined)", "AC50": "inactive"}, {"molecule": "Cc1ccc(S(=O)(=O)c2cc(C#N)c(=O)[nH]c2N)cc1", "AC50": "inactive"}, {"molecule": "O=C(CSc1nnc(-c2ccco2)n1-c1ccccc1)NCc1ccco1", "AC50": "inactive"}, {"molecule": "Cc1cccc(OCCn2c(-c3ccco3)nc3ccccc32)c1", "AC50": "1.58 µM (active)"}, {"molecule": "CN(N=O)C(=O)N[C@H]1[C@@H](O)[C@H](O)[C@H](CO)O[C@@H]1O", "activity, negative = inhibition": "-6.54% [at 25.6 µM]"}, {"molecule": "COc1ccc(CCN2C(=NC(=O)CCC(=O)O)SC3CS(=O)(=O)CC32)cc1", "note": "(centres undefined)", "AC50": "inactive"}, {"molecule": "COCCNc1ncnc2ccc(-c3ccccc3OC)cc12", "AC50": "2 µM (active)"}, {"molecule": "COc1cc(C2C(C#N)=C(N)N(Nc3ccccc3)C3=C2C(=O)CC(C)(C)C3)ccc1OCc1ccccc1", "note": "(centres undefined)", "AC50": "inactive"}, {"molecule": "O=C(O)CSc1nnc2c3ccccc3c3ccccc3c2n1", "AC50": "0.0794 µM (active)"}, {"molecule": "CCc1cc2c(nc1CC)CCN(CC/C(C)=N/O[C@@H](C)c1cn([C@H](CO)Cc3ccccc3)nn1)C2", "activity, negative = inhibition": "-13.3% [at 11.4 µM] and 1.01% [at 11.4 µM]"}, {"molecule": "O=C(Nc1ccc2c(c1)nc1n2CCN(C2CCCCC2)C1)NC1CCCCC1", "AC50": "inactive"}, {"molecule": "CCc1nnc(NC(=O)C2CCN(C(=O)NC3CCCCC3)CC2)s1", "AC50": "inactive"}, {"molecule": "COc1cccc(-c2cc(C(F)(F)F)nc(N3CCN(c4ccccc4)CC3)n2)c1", "AC50": "12.6 µM (active)"}, {"molecule": "C[C@]12CC3CC(N)(C1)C[C@@](C)(C3)C2", "AC50": "inactive"}, {"molecule": "CC(=O)NC1(c2cccc(F)c2)CCN(CC(=O)NC(C)C)CC1", "AC50": "inactive"}, {"molecule": "Cn1nc(C(F)(F)F)c(/C=N/OC(=O)c2ccc(Cl)cc2)c1Cl", "AC50": "12.6 µM (active)"}, {"molecule": "COC(=O)c1c(C)nc2ccccc2c1C(=O)O", "AC50": "inactive"}, {"molecule": "CC(C(=O)Nc1cccnc1)N1C(=O)C2C3C=CC(C3)C2C1=O", "note": "(centres undefined)", "AC50": "inactive"}, {"molecule": "O=C(NC(NCc1ccccc1)C(Cl)(Cl)Cl)c1cccnc1", "note": "(centres undefined)", "AC50": "inactive"}, {"molecule": "CCOC(=O)c1c(-c2ccc(C)o2)csc1NC(=S)NC(=O)N(C)C", "AC50": "1.58 µM (active)"}, {"molecule": "Cc1cc(C)nc(NC(=O)/C=C/c2ccc(Cl)cc2Cl)c1", "AC50": "3.16 µM (active)"}, {"molecule": "CCCC/C=C/C(NC(=O)c1ccco1)c1ccccc1", "note": "(centres undefined)", "AC50": "5.01 µM (active)"}, {"molecule": "Cc1ccc(S(=O)(=O)c2cc(N3CCOCC3)nc(-c3ccccc3)n2)cc1", "AC50": "4.47 µM (active)"}, {"molecule": "Cc1cc(N2CCOCC2)nc(SCc2ccc(Cl)cc2Cl)n1", "AC50": "2.51 µM (active)"}, {"molecule": "Cc1c(Cl)cccc1NC(=O)C[C@H]1Sc2ccccc2NC1=O", "activity, negative = inhibition": "-23.2% [at 2.29 µM]"}, {"molecule": "CCOC(=O)CSc1cc(C(F)(F)F)nc(-c2ccccn2)n1", "AC50": "2.24 µM (active)"}, {"molecule": "Cc1ccc2nc(NC(=O)CSc3nc4c(c(=O)n3C)SC(C)C4)sc2c1", "note": "(centres undefined)", "AC50": "5.01 µM (active)"}, {"molecule": "COCC(=O)N1CCC2(CC1)CCN(C(=O)Nc1cccc(C#N)c1)CC2", "AC50": "inactive"}, {"molecule": "COCC(=O)N1CCC2(CC1)CCN(C(=O)Nc1cccc(F)c1)CC2", "AC50": "inactive"}, {"molecule": "CC(C)[C@H](CO)Nc1nc(Nc2ccc(C(=O)O)c(Cl)c2)c2ncn(C(C)C)c2n1", "AC50": "inactive"}, {"molecule": "O=C(Nc1ccccc1Cl)c1ccccc1Cl", "AC50": "1.78 µM (active)"}, {"molecule": "O=C(/C=C\\NCC(=O)c1ccccc1)c1ccccc1", "AC50": "5.01 µM (active)"}, {"molecule": "CCOc1cccc2cc(C(N)=O)c(=NCc3ccccc3)oc12", "AC50": "2.24 µM (active)"}, {"molecule": "Cc1cccc(N(C)C(=S)Oc2ccc3ccccc3c2)c1", "AC50": "2.51 µM (active)"}, {"molecule": "O=C(Oc1ccc2ccccc2c1Br)N1CCCCCC1", "AC50": "4.47 µM (active)"}, {"molecule": "O=C(NCCO[N+](=O)[O-])c1cccnc1", "AC50": "inactive"}, {"molecule": "O=C(Nc1cccn2ncnc12)c1ccc(Cl)cc1Cl", "AC50": "inactive"}, {"molecule": "COc1cccc(N=c2oc3c(C)ncc(CO)c3cc2C(N)=O)c1", "AC50": "4.47 µM (active)"}, {"molecule": "Cc1cccc(NC(=O)c2ccc([N+](=O)[O-])o2)n1", "AC50": "5.01 µM (active)"}, {"molecule": "CC(C)(C)c1ccc(C(=O)N2CCC(C(=O)NCCC3=CCCCC3)CC2)cc1", "AC50": "inactive"}, {"molecule": "Cc1nc2c(C)cccn2c1/C(O)=C1\\C(=O)C(=O)N(CCN2CCOCC2)C1c1cccs1", "note": "(centres undefined)", "AC50": "inactive"}, {"molecule": "Cc1noc(C)c1C(=O)N1CCC[C@@]2(CCN(Cc3cc(C(F)(F)F)cc(C(F)(F)F)c3)C2)C1", "AC50": "inactive"}, {"molecule": "COc1ccccc1C(=O)NN1C(=O)C2C3C=CC(O3)C2C1=O", "note": "(centres undefined)", "AC50": "inactive"}, {"molecule": "COC(=O)[C@@]1(Cc2ccc(OC)cc2)[C@@H]2C(=CC(=O)[C@H]2CC(=O)C(=O)N2CCCC2)CN1C(=O)c1ccccc1", "AC50": "inactive"}, {"molecule": "COc1ccc(O[C@H]2C=C[C@@H](c3ccccc3)O[C@H]2COC(=O)CC/C(C)=N/OCC[C@@H]2C=C[C@H](OC(C)=O)[C@H](COC(C)=O)O2)cc1", "activity, negative = inhibition": "-2.16% [at 11.4 µM]"}, {"molecule": "Cc1cc2c(cc1C)NC1=C(N2)O[C@H](c2c[nH]c3ccc(COc4ccccc4)cc23)C1=O", "AC50": "2.51 µM (active)"}, {"molecule": "CNC(=O)NC(=S)NC(=O)c1ccc(OC)cc1", "AC50": "10 µM (active)"}, {"molecule": "CCC(CC)C(=O)NCCN1CCN(C(=O)C(CC)CC)CC1", "AC50": "inactive"}, {"molecule": "CC(=O)OC[C@@H]1O[C@@H](O/N=C2/C[C@@H](O)[C@@H](O)[C@@H]3[C@@H]4C(=O)N(Cc5ccc6c(c5)OCO6)C(=O)[C@H]4CC[C@@H]23)[C@H](OC(C)=O)[C@H](OC(C)=O)[C@@H]1OC(C)=O", "activity, negative = inhibition": "-15% [at 11.4 µM]"}, {"molecule": "Cc1ccnc(NCn2nnc3ccccc32)c1", "AC50": "28.2 µM (active)"}, {"molecule": "COc1ccc(O[C@H]2C=C[C@@H](c3ccccc3)O[C@H]2COC(=O)CC/C(C)=N\\O[C@@H](C)CN2CCCc3nc(C)c(C)cc32)cc1", "activity, negative = inhibition": "2.58% [at 11.4 µM]"}]}]}
